From PubChem BioAssay (NCI)
About 83,000 compounds went through this panel and 20% of them were active in at least one assay; those are over-represented in the sample as a whole.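 Treatment: one concentration, 48 hours, 96-well format. Scoring: percent growth, with anything below 10 considered active.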 Values without a mark were called inactive. Active and inactive are the calls of the source.

Experiments:
Assay in all cases: NCI-60 one-dose screen, 48 h (100 = growth as untreated, 0 = no growth, -100 = all killed)
Settings in all cases: 10 µM unless noted
HCT-15 colon = tested on: HCT-15 colon
HT29 colon = tested on: HT29 colon
SNB-75 CNS = tested on: SNB-75 CNS
SNB-19 CNS = tested on: SNB-19 CNS
U251 CNS = tested on: U251 CNS
PC-3 prostate = tested on: PC-3 prostate
UACC-62 melanoma = tested on: UACC-62 melanoma
LOX IMVI melanoma = tested on: LOX IMVI melanoma
SK-MEL-28 melanoma = tested on: SK-MEL-28 melanoma
EKVX NSCLC = tested on: EKVX NSCLC
SN12C renal = tested on: SN12C renal
UO-31 renal = tested on: UO-31 renal
TK-10 renal = tested on: TK-10 renal
ACHN renal = tested on: ACHN renal
A498 renal = tested on: A498 renal
CCRF-CEM leukemia = tested on: CCRF-CEM leukemia
MOLT-4 leukemia = tested on: MOLT-4 leukemia
SK-MEL-2 melanoma = tested on: SK-MEL-2 melanoma
CAKI-1 renal = tested on: CAKI-1 renal

Row | Structure (SMILES) | growth (HCT-15 colon) | growth (HT29 colon) | growth (SNB-75 CNS) | growth (SNB-19 CNS) | growth (U251 CNS) | growth (PC-3 prostate) | growth (UACC-62 melanoma) | growth (LOX IMVI melanoma) | growth (SK-MEL-28 melanoma) | growth (EKVX NSCLC) | growth (SN12C renal) | growth (UO-31 renal) | growth (TK-10 renal) | growth (ACHN renal) | growth (A498 renal) | growth (CCRF-CEM leukemia) | growth (MOLT-4 leukemia) | growth (SK-MEL-2 melanoma) | growth (CAKI-1 renal)
1 | CN1C(=O)C2(SCC(C(=O)NCc3ccccc3)N2C(=O)C2CCCCC2)c2ccccc21 (stereo not given) | 99.2% | 102% | 47.2% | 98.5% | 98.3% | 82.8% | 93.4% | 91.6% | 113% | 86.8% | 102% | 64% | 115% | 104% | 98.9% | 102% | 78.7% |  | 
2 | N#Cc1nnn(-c2ccc(S(N)(=O)=O)cc2)c1NC(=O)CCl | 96% | 102% | 85.5% | 96.3% | 92.3% | 89.7% | 96.6% |  | 104% | 91.4% | 88.3% | 86.5% | 96.4% | 108% | 91.5% | 88.8% | 92.4% | 106% | 
3 | COc1ccc(/C=C/C(=O)c2cc(O)ccc2O)cc1 | 87.7% | 102% | 84.1% | 96.6% | 84.8% | 88.4% | 102% |  | 109% | 93% | 93.7% | 73.1% | 95.3% | 84.9% | 109% | 41.1% | 79.2% | 101% | 67.7%
4 | c1ccc(Cn2cc(-c3nc4ccccc4s3)c3cccnc32)cc1 | 109% | 100% | 91% | 110% | 100% | 97% | 97.6% |  | 113% | 80.5% | 94.5% | 76.7% | 118% | 105% | 104% | 112% | 105% | 102% | 92.9%
5 | COc1cc(-c2nn(-c3ccc(C)cc3)cc2C(=O)O)ccc1O | 99.4% | 107% | 87.5% | 97.7% | 108% | 91% | 96.1% |  | 104% | 88.3% |  | 74.7% | 133% | 97.5% | 110% | 97.5% | 83.2% |  | 
6 | COc1cc(Nc2cc(C)nc(N3CCN(c4ccnc5cc(Cl)ccc45)CC3)n2)cc(OC)c1 | 5.63% (active) | 3.4% (active) | 8.38% (active) | 27.5% | 9.56% (active) | 22.8% | -2.21% (active) |  | 44.5% |  | 0.314% (active) | -9.39% (active) | 17.9% | 7.48% (active) | -12.5% (active) | 5.29% (active) | 5.97% (active) | 26% | 10.8%
7 | COc1ccccc1Nc1nc(-c2cc3cccc(C(F)(F)F)c3oc2=O)cs1 | 16% | 3.1% (active) | 15% | 26.7% | 9.97% (active) | 21.2% |  | 17.3% |  | 36.1% |  | 52% | 67.9% | 24.6% | -9.67% (active) | 7.96% (active) | 14.9% | 26.8% | 9.18% (active)
8 | Cc1c(/C=C/[N+](=O)[O-])ccc2c1[nH]c1ccccc12 | 81.3% | 96.5% | 107% | 100% | 73.7% | 95.5% | 81% |  | 113% | 98.6% | 99.7% | 94.3% | 93.2% | 111% | 83.6% | 87% | 94.9% | 93.5% | 102%
9 | COc1ccc(/C=C\c2cc(OC)c(OC)c(OC)c2)cc1OCC(=O)Nc1ccc2nc(C)sc2c1 | 28.3% | 29.2% | 26.9% | 57.4% | 38.3% | 23.4% | 11.9% | 49.6% |  | 66.8% | 51.8% | 5.67% (active) | 1.02% (active) | 47.1% | 80.1% | 15.5% | 22.7% | -1.27% (active) | 23%
10 | CCCCCCN(CCCCCC)C(=N)c1ccnc2ccccc12 | 65.9% | 8.96% (active) | 57.6% | 84.1% | 63.9% | 58.3% | 81.3% | 30% | 88.4% | 84.5% | 71.9% | 36.5% | 73.4% | 53.2% |  | -4.39% (active) | 48.8% |  | 
11 | COc1cc(-c2nc3ccccc3[nH]2)ccc1OCc1nnc(-c2ccc(CC(C)C)cc2)o1 | 76.5% | 75.2% | 94.3% | 91.8% | 69.5% | 86% | 92.7% |  | 93.5% |  |  | 64.9% | 115% | 101% | 64% | 84.9% | 78.8% | 101% | 96.3%
12 | CC(=O)O[C@H]1C(=O)[C@@]2(C)[C@H]([C@H](OC(=O)c3ccccc3)[C@]3(O)C[C@H](OC(=O)[C@H](OC(=O)CCC(=O)OC4CCC(S/N=C(N)/N=C(\N)N(C)C)CC4)[C@@H](NC(=O)c4ccccc4)c4ccccc4)C(C)=C1C3(C)C)[C@]1(OC(C)=O)CO[C@@H]1C[C@@H]2O (stereo not given in full) | 25.3% | 5% (active) | -22.3% (active) | 29.8% | 17.1% | 28.4% |  | 42.9% |  | 37.3% |  | 47.3% | 48.9% | 39.7% | 26.7% | 17.5% | 22.5% | 12.8% | 25.5%
13 | CN(C)c1ccc(NC(=O)c2ccc(/C=C/C(=O)c3ncc[nH]3)cc2)cc1 | 16.2% | 11.6% | 68.7% | 28.3% | 11.8% | 68.1% | 70.5% |  | 95.3% | 73% | 44.9% | 37.9% | 74% | 71.4% | 94.1% | 4.98% (active) | 27.1% | 92% | 
14 | COc1ccc(-c2nnc(SCC(=O)c3ccc(Cl)cc3)o2)cc1 | 104% | 96% | 88.8% | 101% | 99.8% | 101% |  | 97.1% |  | 101% |  | 99.8% | 95.9% | 102% | 100% | 114% | 109% | 104% | 98.1%
15 | COc1cccc2c1C(=O)c1c(O)c3c(c(O)c1C2=O)C[C@](O)(C(=O)CO)C[C@H]3O[C@@H]1C[C@@H](NC(=O)CCCN(C)C2(c3ccc(F)cc3)CC3CCC2C3)[C@H](O)[C@@H](C)O1 (stereo not given in full) | 3.39% (active) | -61.2% (active) | 30% | -66% (active) | -98% (active) | -76.7% (active) |  | -94.4% (active) |  | -46.3% (active) |  | 71.7% | 54.6% | -86% (active) | 52.5% | -29% (active) | -37% (active) | 47.1% | 61.9%
16 | CCCOc1cc2ccccc2cc1C(=O)Nc1nc(NC)c2c(ccc3nccc32)[nH]1 | -50% (active) | -73.1% (active) | -87.1% (active) | -78.8% (active) | -85.5% (active) | -51.5% (active) | -77.3% (active) |  | -84.4% (active) | -78.4% (active) | -71.7% (active) | -88.8% (active) | -65.8% (active) | -90.7% (active) | -92% (active) | -30.2% (active) | -56.1% (active) | -60.8% (active) | -63.8% (active)
17 | COc1ccc(-c2n[nH]nc2-c2csc3ccccc23)cc1OC | 16.4% | 8.59% (active) | 1.72% (active) | 30.4% | 22.1% | 27.8% | 27.7% |  | 50.2% | 45.8% | 34% | 35.1% | 53.2% | 37.7% | 1.02% (active) | 22.8% | 11% | 15% | 23.2%
18 | COC(=O)c1ccc(Cn2cnc3c(N)ncnc32)cc1 | 99.8% | 98.6% | 86.7% | 104% | 111% | 111% | 102% |  | 104% | 102% | 102% | 89.9% | 86.3% | 101% | 104% | 102% | 93.2% | 90.8% | 103%
